The source of these data is PubChem BioAssay (NCI).

“And” between values parts separate entries of the source, which are not always exact repeats. Identical values can stand only once. About 83,000 compounds went through this panel and 20% of them were active in at least one assay; those are over-represented in the sample as a whole.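 Negative percent growth values reflect cell death: -40 means 40% of the cells present at the start died, and -100 means all died.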 Unmarked numbers belong to inactive results.

In the first assay the test system is SW-620 colon. Put plainly: NCI-60 one-dose screen, 48 h (100 = growth as untreated, 0 = no growth, -100 = all killed). As to conditions: 10 µM. How it is done:
Growth inhibition of the SW-620 human tumor cell line is measured as a screen for anti-cancer activity. Cells are grown in 96 well plates and exposed to the test compound for 48 hours. Compounds are tested at a single concentration, which is 10^-5 M for most compounds. The reported endpoint is percent growth (GI% or GIPRCNT), where numbers from 0 - 100% represent growth inhibition, and numbers from -100% - 0 represent cell death. For example, a value of 40 represents 60% growth inhibition. A value of 0 means no net growth occurred over the course of the experiment. A value of -40 indicates 40% of cells at the beginning of the experiment died by the end of the experiment. A value of -100 means all cells are dead at the end of the experiment.
NCI-60 Human Tumor Cell Lines Screen was performed using the standard one-dose NCI protocol, which is described in more detail at https://dtp.cancer.gov/discovery_development/nci-60/default.htm.
Compounds with GIPRCNT values below 10 were considered active. Activity score was based on GIPRCNT using the following formula: […]
Score is 0 for GIPRCNT values of 100 or above, 50 for GIPRCNT values of 0, and 100 for GIPRCNT values of -100.
As to `S=c1nc[nH]c2nc[nH]c12`, the growth is 34.6%.

Still in this assay, the particulars now being: 10 µM unless noted.
Consider `COc1ccc2nccc(Cl)c2c1`, for which the growth was 101%.

On to `Cc1cc2ccccc2c2cc3ccccc3cc12`, for which the growth was 90%.

On to `O=C1Cc2ccccc2C(=O)N1`, for which the growth is 56.6%.

For `CC(=O)Oc1cc(C)c(OC(C)=O)c(C)c1C`, the growth is 105%.

On to `CCN(C)c1ccccc1`, for which the growth is 110%.

Turning to `O=c1[nH]nnc2cc(Cl)ccc12`, the growth is 95.3% and 99.8%.

In the case of `CCC(C)(O)CCC(C)(O)CC` (stereo not given), the growth is 112%.

As for `CCN(CC)CCO/N=C1\CC(c2ccc(OC)c(OC)c2)Oc2ccccc21` (stereo not given), the growth is 90.3%.

Regarding `COC(=O)c1nc(N)nc(C(=O)OC)c1C(=O)c1ccc(F)cc1`, the growth is 110%.

For `CC1(C)CC(=O)NC1=O`, the growth was 107%.

`CCOC(=O)c1ccc(C(=N)N)cc1`: the growth is 102%.

`CCOC(=O)C1=CC(=O)CC(C)(C)O1`: the growth is 96.5% and 105%.

With `NC(=O)Cc1nc(O)cc(=O)[nH]1`, the growth is 104%.

On to `Cc1cc(-c2ccc(N=Nc3c(C)nn(-c4ccc(S(=O)(=O)O)cc4)c3O)c(C)c2)ccc1N=Nc1ccc(O)c(C(=O)O)c1`, for which the growth was 98.8%.

Consider `CCOC(=N)c1ccc(C(=N)OCC)cc1`, for which the growth is 119%.

Turning to `CC1(CO)CCCC1NCCNC1CCCC1(C)CO` (stereo not given), the growth was 104% and 101%.

In the case of `CC(C)(C)OC(=O)NCCc1ccc(N)cc1`, the growth was 97.6%.

For the molecule `COc1ccc(CCNC(=S)NN)cc1OC`, the growth was 99%.

As to `C/C=C(/C(=O)NC(N)=O)C(C)C`, the growth is 94.5%.

Consider `CS(=O)(=O)c1nsc(N)n1`, for which the growth was 100%.

For `CN(C)C(=S)N(C)C`, the growth was 107%.

For the molecule `O=C(O)C#Cc1ccc(Cl)cc1`, the growth was 96.8%.

For the molecule `CC1CCC(=O)N1c1ccc(N)cc1` (stereo not given), the growth is 114%.

Regarding `O=C(O)Cc1cc(=O)[nH]n(-c2ccccc2)c1=O`, the growth is 108%.

On to `Nc1c(S(=O)(=O)O)cc(Br)c2c1C(=O)c1ccccc1C2=O`, for which the growth is 109% and 111%.

As for `CC1=CC(=O)C=CC1=Nc1ccc(N(C)C)cc1`, the growth was 105%.

On to `O=C(c1ccc(Cl)cc1)C1C(c2ccccc2)C1[N+](=O)[O-]` (stereo not given), for which the growth is 104%.

`COc1ccc(/C=N/Nc2nc3ccccc3s2)cc1`: the growth was 94.8%.

`CC(=O)C[n+]1ccccc1Sc1ccc(Cl)cc1`: the growth was 91.6%.

On to `CCC/C(=N/NC(N)=O)c1ccco1`, for which the growth is 102%.

As to `COCCNC(C)=O`, the growth is 105%.

In the case of `CC(=O)c1cccc(OC(=O)c2ccccc2)c1`, the growth was 106%.

With `Cc1ccc(C(=O)c2ccc(C)cc2)cc1`, the growth is 104% and 101%.

Consider `Nc1nc(=S)c2[nH]cnc2[nH]1`, for which the growth was 23.3% and 15.9%.

In the case of `CC(=O)/C(N=Nc1ccc(S(=O)(=O)c2ccc(N=N/C(C(C)=O)=C(/C)O)cc2)cc1)=C(\C)O`, the growth was 99.4%.

For the molecule `CCc1ccccc1-n1[nH]c(C)c(C=N)c1=O`, the growth was 106%.

On to `Cn1c(-c2ccccc2)cc(=O)cc1-c1ccccc1`, for which the growth was 51.7%.

Consider `COC1C(OC(N)=O)C(O)C(Oc2ccc3c(O)c(NC(=O)c4ccc(O)c(CC=C(C)C)c4)c(=O)oc3c2C)OC1(C)C` (stereo not given), for which the growth is 104% and 92.7%.

The assay is the same for the next values; noted with them: 50 µM.
As for `S=c1nc[nH]c2nc[nH]c12`, the growth was 21.5%.
